# Screening results (PubChem BioAssay)
# TROY NFkB inh – inhibitors of TROY-driven NF-kB signaling, primary screen, Q293 LMP1-TROYcd cells, NF-kB luciferase, uHTS; Q293 LMP1-TROYcd NF-kB luciferase reporter, 4 h; inhibition, % at 10 µM; 360,000 tested, 0.98% active; AID 1347056, 2019;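 active = compounds whose plate-normalised and pattern-corrected inhibition of the luciferase reporter signal at the single screening dose is 50% or more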
# CF NFkB inh – inhibitors of PAF-induced NF-kB signaling, primary screen, cell-based, GFP fluorescence, uHTS. KKLEB NF-kB-GFP reporter, GFP fluorescence overnight. 360,000 tested, 0.86% active. inhibition, % at 5 µM;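 active = at least 50% inhibition at 5 µM, scaled per plate between neutral and stimulator controls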;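 note: PAF is a Pseudomonas aeruginosa culture filtrate used as stimulus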
# Peg3 prom inh – Peg3 promoter-driven luciferase inhibitors, primary screen, cell-based, HeLa, luciferase luminescence; HeLa PEG-Prom luciferase reporter, overnight; inhibition, % at 20 µM; 360,000 tested, 1.7% active; AID 588405, 2011;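 active = inhibition of at least 50% at 20 µM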
# TWEAK Fn14 block – inhibitors of TWEAK-Fn14 signaling, primary screen, luciferase reporter cells, uHTS; inhibition, % at 10 µM; TWEAK-stimulated Fn14 reporter cells, luciferase luminescence, 8 h; AID 1159606, 2016; 360,000 tested, 2% active; in the data active = inhibition above about 50%
# KKLEB cytotox – cytotoxicity in KKLEB CF airway cells, primary screen, cytotoxicity control for CF NF-kB inhibitor project, cell-based, uHTS, fluorescence assay plates | activity change (cytotoxicity), % at 5 µM | KKLEB CF airway cells viability, ATPlite luminescence, overnight; stronger effect = lower value; cells stimulated with P. aeruginosa culture filtrate | 360,000 tested, 0.36% active;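 active = corrected activity change at or below -50% at 5 µM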
# HIF-2a block – HIF-2a reporter inhibitors, primary screen, luminescence, 786-0 RCC cells | 786-0 RCC cells HIF-2a reporter, luciferase luminescence, overnight | inhibition, % at 18.8 µM | 360,000 tested, 0.72% active;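 active = inhibition of the luminescence signal of 40% or more relative to plate controls, in a single-dose primary screen at 18.75 µM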
# Hits are given with their value; i = inactive; nt = no result shown. Shown are actives, neighbours in structure and some others; about 4% of the full set was active somewhere.
SMILES,TROY NFkB inh,CF NFkB inh,Peg3 prom inh,TWEAK Fn14 block,KKLEB cytotox,HIF-2a block
O=C(Nc1cccc(-n2cnnn2)c1)c1ccc(OC(F)(F)F)cc1,i,i,i,i,i,i
Cc1cccc(CCNc2nc3ccc(C)cc3n3cnnc23)c1,73,i,i,74,i,i
CC(C)(C)OC(=O)NCc1ccc(NC(=O)c2nc[nH]c2C(=O)NCCCCCCNC(=O)c2[nH]cnc2C(=O)Nc2ccc(CNC(=O)OC(C)(C)C)cc2)cc1,i,87.9,100.9,i,-83.2,i
Cc1ccc(-n2nc(C)c3c(-c4cccs4)c(C#N)c(N)nc32)cc1,i,i,86,i,i,i
CCOC(=O)C1=CCC(c2ccccc2Cl)N(S(=O)(=O)c2ccc(C)cc2)C1 (centres undefined),i,i,i,i,i,i
O=C(N/N=C(\c1ccccc1)c1ccccn1)c1ccccc1Cl,i,i,54.0,i,i,i
Cc1cccc(C(P(=O)(c2ccccc2)c2ccccc2)P(=O)(c2ccccc2)c2ccccc2)n1,i,i,i,79,i,i
CN(CCOc1ccc(Cl)cc1)C(=O)c1cccc(S(=O)(=O)N2CCN(c3ccccc3)CC2)c1,i,i,i,50,i,i
CC(C)COCc1ccc(O)c2ncccc12,i,i,55,i,i,i
Cc1cc(C)c(OCCCCNCc2ccccc2)c(Cl)c1,i,i,53,i,i,i
NC(CCc1ccccc1)c1csc(NC(=O)NCC2CCCCC2)n1 (centres undefined),i,i,98,i,i,i
COc1ccccc1-n1nnnc1SCC(=O)NC1CCCCC1,i,i,i,i,i,i
CCOC(=O)CN(C(=O)CSc1nnc(-c2ccncc2)n1CCCOC)c1ccccc1,58,i,i,i,i,i
COCCNc1ncnc2c1cnn2-c1ccc(Cl)cc1,i,i,i,54.3,i,i
COC(=O)C1=C(C)N(Cc2ccco2)C(=O)/C1=C\c1ccc(N(C)C)cc1,i,i,i,i,i,i
CN1CCN(c2ccc(NC(=O)c3ccc(-c4ccc(Br)cc4)o3)cc2)CC1,i,i,88.8,i,i,i
Nc1c(C(=O)NCC2CCCO2)c2nc3ccccc3nc2n1/N=C/c1ccncc1 (centres undefined),i,i,60,i,i,i
CN(C)CCNC(=O)c1cccc(-c2cnc3c(NC=O)cc(/C=C/c4ccccc4)cn23)c1,i,i,97,i,i,i
Cn1nc(C(C)(C)C)c([N+](=O)[O-])c1C(=O)NC1CCCCC1,i,i,i,i,i,i
CC(C)(C)c1ccc(C(=O)NCCc2ccccc2)cc1,i,i,i,58.9,i,i
CCOc1cc(CNC(C)(C)CO)cc(Br)c1OCc1ccc(Cl)cc1Cl,i,i,58,i,i,i
CC(C)C(NC(=O)c1ccccc1NC(=O)c1ccccc1)C(=O)NCCCn1ccnc1 (centres undefined),i,i,i,i,i,i
COc1ccc(C(=O)Nc2ccc3c(c2)OCCO3)cc1,i,i,i,50,i,i
COc1ccc(NC(=O)c2oc3ccc(S(=O)(=O)N4CCC5(CC4)OCCO5)cc3c2C)cc1,i,i,69.5,52.9,i,i
CC(C)C(=O)NC(c1ccco1)c1ccc2cccnc2c1O (centres undefined),i,i,53,i,i,i
SMILES,TROY NFkB inh,CF NFkB inh,Peg3 prom inh,TWEAK Fn14 block,KKLEB cytotox,HIF-2a block
O=C(CN1C(=O)c2ccccc2C1=O)C(O)CN1C(=O)c2ccccc2C1=O (centres undefined),i,i,i,i,i,i
CC(OC(=O)Cc1ccsc1)C(=O)Nc1ccc(C(N)=O)cc1 (centres undefined),i,i,i,i,i,i
c1ccc(-c2csc3ncnc(NCCCN4CCOCC4)c23)cc1,i,i,i,i,i,i
NC(=S)NN=C1c2cc(Cl)ccc2-c2c1cc(Cl)cc2[N+](=O)[O-],i,i,i,101.1,i,i
Oc1ccc(CN2CCc3ccccc3C2)c2cccnc12,i,i,94,i,i,i
COc1ccc(-c2cc(C(=O)Nc3cccc(O)c3)no2)cc1,i,i,i,67,i,i
Cc1ccnc(NC(=O)c2cccc(S(=O)(=O)N3CCN(c4ccccc4)CC3)c2)c1,i,i,i,72,i,i
CC(C)(C)[C@H]1C=C(C(=O)Nc2ccccc2)O[C@@H](OCCCCO)C1,83.8,i,i,83.8,i,i
CCCCCn1c(N(C)Cc2ccccc2)nc2c1c(=O)[nH]c(=O)n2C,i,i,55.1,i,i,i
COc1ccc(NC(=O)c2cc3ccccn3n2)cc1,i,i,i,63,i,i
CC(C)(C)OC(=O)NCc1ccc(NC(=O)c2nc[nH]c2C(=O)NCCN(CCNC(=O)c2[nH]cnc2C(=O)Nc2ccc(CNC(=O)OC(C)(C)C)cc2)CCNC(=O)c2[nH]cnc2C(=O)Nc2ccc(CNC(=O)OC(C)(C)C)cc2)cc1,i,i,i,i,i,i
CCn1cc(S(=O)(=O)Nc2ccc3c(c2)OCCO3)cn1,86,i,i,88,i,i
Cc1ccc(Sc2nc(-c3ccccc3)nnc2C(F)(F)F)cc1,i,i,105,i,i,i
Cc1ccc(NN=C2c3ccccc3-c3ccccc32)cc1,51.6,i,i,i,i,i
CC(C)(C)OC(=O)NCc1ccc(NC(=O)c2nc[nH]c2C(=O)Nc2cc(Br)ccc2F)cc1,i,i,i,i,i,i
CC(=O)Nc1cc(-c2ccc(N3CCN(C)CC3)cc2)cn2c(-c3ccc(F)c(Cl)c3)cnc12,i,i,75,i,i,i
O=S(=O)(Nc1cccc2cccnc12)c1ccc(S(=O)(=O)N2CCCC2)cc1,i,i,50,i,i,i
Cc1ccccc1NC1=C/C(=N\S(=O)(=O)c2ccc(C(=O)O)cc2)c2ccccc2C1=O,i,100,101,93,-56,56
CSc1nnc(N(CCC#N)CCC#N)s1,i,i,i,i,i,i
COc1cc(C(=O)NC2CCN(C)CC2)ccc1Nc1ncc2c(n1)N(C1CCCC1)CCC(=O)N2C(C)C,i,i,69,i,i,i
O=C(COC(=O)CCN1C(=O)/C(=C\C=C\c2ccccc2)SC1=S)Nc1ccc(Br)cc1,i,i,i,i,i,58
Cc1ccc(C(=O)Nc2cccc3ccccc23)cc1,i,i,i,i,i,i
CCOC(=O)CC1(C)Oc2cc(Cl)ccc2N1S(=O)(=O)c1ccc(C)cc1 (centres undefined),nt,nt,nt,nt,nt,i
Nc1ccc(-c2nc3ccc(-c4nc5ccccc5o4)cc3[nH]2)cc1,i,i,73,i,-76,i
COc1ccc2[nH]c(=O)c(CN(CCO)S(=O)(=O)c3c(C)ccc4nsnc34)cc2c1,i,i,i,i,i,i
O=C(/C=C/c1ccc(O)cc1)c1ccccc1,i,i,i,i,i,i
CCCCN1C(=O)C(CC(=O)NCCCCc2ccccc2)CC(C(=O)N(C)C)=C1C (centres undefined),i,i,i,i,i,i
